Experimental data from PubChem BioAssay AID1259240 (Keith Lab, Institute of Cancer Science, University of …, 2017).
The source made the active and inactive calls. Cut-off read from the data, not from the text of the source: active = fold change mostly below about -2 (no sharp cut-off); inactive = mostly above about -1.8.

test: TERT promoter activity modulators, primary screen, cell-based, luciferase reporter, human (AID 1259240); settings: A2780 TERT promoter luciferase reporter, 16 h; at 20 µM, fold versus average of vehicle-only wells

Fold change, inactive:
CN1C(C(=O)c2ccccc2)=C(OC(=O)c2ccc(F)cc2)c2ccccc2S1(=O)=O 1.16
Cc1cc(NS(=O)(=O)c2ccc(NC(=O)[C@@H]3CCCC[C@@H]3C(=O)O)cc2)no1 -1.94
Cc1ccc2c(C)nc(NC3=NCN(CC4CCCO4)CN3)nc2c1 (stereo not given) -1.73
Clc1ccc(CNc2ccc3nncn3n2)cc1 -1.3
Cc1ccccc1N1CC(O)(c2ccccc2)[N+]2=C1SCCC2 (stereo not given) -1.05
CCc1c(C)sc(NC(=O)c2cc(C)no2)c1C#N 1.32
Cn1c(=O)c(=O)n(C)c2cc(S(=O)(=O)N3CCC(C(N)=O)CC3)ccc21 -1.21
Cc1cc(NC(=O)CSc2nnc(Cc3cc(=O)[nH]c(=O)[nH]3)n2-c2ccc(Cl)cc2)no1 -1.22
Cc1cc(C)cc(NC(=O)CC(C)CC2=NS(=O)(=O)c3ccccc3N2)c1 (stereo not given) -1.03
COc1ccc2c(=O)c(Oc3ccc(C)cc3)c(C(F)(F)F)oc2c1 -1.15
COc1ccc(CCn2c(=O)c3cccnc3n(CC#N)c2=O)cc1OC 1.04
CCOC(=O)C1=C(CS(=O)(=O)c2ccc(F)c(C)c2)NC(=O)NC1c1cc(OC)ccc1OC (stereo not given) 1.23
CC(CC(=O)Nc1nccs1)CC1=NS(=O)(=O)c2ccccc2N1 (stereo not given) -1.22
O=C(NCCc1c[nH]c2ccccc12)c1ccc(NC2=NC3CS(=O)(=O)CC3S2)cc1 (stereo not given) -1.35
Cc1nc2c(-c3ccc(F)cc3)c(C)nn2c(C)c1CCC(=O)NCc1ccc2c(c1)OCO2 1.02
CCOc1ccc2c(c1)CN(c1ccc(Cl)cc1)CO2 -1.19
CCOC(=O)c1cc2cc(Cl)ccc2oc1=O 1.32
CC1CCC(NC(=O)C(=O)Nc2ccc3nc4n(c(=O)c3c2)CCCCC4)CC1 (stereo not given) 1
CCCCCn1c(=O)[nH]c2c(c1=O)CCC2 -1.18
O=c1c2ccccc2nc(N2CCOCC2)n1Cc1ccccc1 -1.33
Cc1cc(C(=O)NC2CCCCC2)on1 1.39
Cc1noc(C(=O)N2CCN(c3ccccc3)CC2)c1Cl -1.23
CCOC(=O)Cn1c(=O)oc2cc(S(=O)(=O)NCCC(C)C)ccc21 -1
O=C1CC(c2ccc(F)c(F)c2)c2cc3c(cc2N1)OCO3 (stereo not given) 1.27
CC1=NN(c2nc3ccccc3nc2-n2nc(C)cc2C)C(=O)C1 -1.08
O=C(O)c1c2c(nc3ccc(S(=O)(=O)N4CCC(C(=O)N5CCCCCC5)CC4)cc13)CCCC2 1.03
O=C(CN1C(=O)C2(OCCO2)c2ccccc21)c1ccc(F)cc1 1.12
O=C(Nc1ccc2nc3n(c(=O)c2c1)CCCCC3)C(=O)N1CCOCC1 1.01
CC(C)CCNS(=O)(=O)c1ccc2c(c1)n(C)c(=O)c(=O)n2C 1.28
Cn1c(=O)c2c(SCC(=O)Nc3ccc(F)cc3)nc(-c3ccco3)nc2n(C)c1=O 1.12
Cn1c2ccccc2c2cnn(CC(=O)N3CCN(c4ccccn4)CC3)c(=O)c21 -1.1
CN(CC(=O)NCc1cccs1)S(=O)(=O)c1ccc2c(c1)n(C)c(=O)c(=O)n2C 1.51
Cc1ccc(N2CCN(c3cc(C)nc4ncnn34)CC2)c(C)c1 -1.38
COc1ccc(S(=O)(=O)NC(C)(C)CO)cc1-c1nnc2c3ccccc3c(C)nn12 -1.26
O=C(Cn1c(=O)oc2cc(S(=O)(=O)N3CCc4ccccc43)ccc21)NC1CCCC1 -1.1
CN(Cc1ccccc1)C(=O)C1CCCN(S(=O)(=O)c2ccc3c(c2)oc(=O)n3C)C1 (stereo not given) -1.14
Cc1cc(NC(=O)CSCc2nc(-c3cccc(Cl)c3)oc2C)no1 1.06

outcome, inactive:
CC1=C(C(N)=O)C(c2ccc(O)cc2)n2nc(CCCO)nc2N1 (stereo not given)
Cn1c(SCC(=O)Nc2ccc(F)cc2)nnc1-c1c[nH]c2ccccc12
O=c1[nH]c(CN2CCN(CCO)CC2)nc2ccccc12
